From PubChem BioAssay AID1878 (Sanford-Burnham Center for Chemical Genomics, 2009)
About 200 (20%) of roughly 1,000 compounds were called active. A selection follows. Measured potencies and affinities stand elsewhere. A number with no mark means an inactive call. Rule as the data show it: active = inhibition above about 55%; inactive = the rest.

target: Dual specificity protein phosphatase 3 (Homo sapiens) (UniProt P51452); experiment: VHR1 phosphatase inhibitors, biochemical (AID 1878); conditions: recombinant VHR phosphatase, fluorogenic substrate; at 13.3 µM; active compounds read high
Sequence (P51452 whole entry, looked up): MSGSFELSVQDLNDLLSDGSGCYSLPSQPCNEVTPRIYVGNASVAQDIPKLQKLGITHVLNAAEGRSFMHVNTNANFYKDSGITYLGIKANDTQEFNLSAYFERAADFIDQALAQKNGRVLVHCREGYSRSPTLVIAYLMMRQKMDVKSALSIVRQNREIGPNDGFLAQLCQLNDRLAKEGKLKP

| SMILES | inhibition |
| --- | --- |
| CCOC(=O)C1(CCOc2ccccc2)CCN(CC(O)CO)CC1 (centres undefined) | -7.8% |
| COc1ccc(CC(=O)N/N=C(\C)CC(=O)Nc2ccc(N(C)C)cc2)cc1 | -12.6% |
| Clc1ccc(Cl)c(OCCCCN2CCCCC2)c1 | -4.8% |
| O=C(CN1CCN(S(=O)(=O)c2ccc(Br)cc2)CC1)c1ccc(O)c(O)c1 | -4.1% |
| Cc1ccc(S(=O)(=O)NC(CC(=O)NC2CCCC2)c2ccco2)cc1 (centres undefined) | 23.6% |
| Cc1ccc2c(c1)N(CC(=O)NCCCN1CCCCC1C)C(=O)c1cccnc1O2 (centres undefined) | -7.1% |
| CCN(CC)CCNC(=O)Cn1cnc2sc(C)c(S(=O)(=O)N3CC(C)CC(C)C3)c2c1=O (centres undefined) | -8.4% |
| N#CC(c1cccnc1)N1CCOCC1 (centres undefined) | 5.3% |
| Nc1nn2c(-c3ccccc3)cc(=O)[nH]c2c1N=Nc1ccc(Br)cc1 | 81.7% (active) |
| O=C(CCC1CCN(Cc2ccc(Cl)cc2)CC1)NC1CC1 | -8.1% |
| Cc1nn(CC(=O)NCCCN2CC(C)CC(C)C2)c(=O)c2cccn12 (centres undefined) | -10.3% |
| CCN(CC)CCNC(=O)CCN1N=C(c2ccccc2)CCC1=O | 2.7% |
| Cn1c(SCC(=O)c2ccc3c(c2)Cc2ccccc2-3)nnc1-c1ccccc1 | 83.7% (active) |
| COCCNc1cc(C)nc2c3c(C)cc(C)nc3nn12 | 9.5% |
| O=S(=O)(c1cc(Cl)ccc1Cl)N1CCc2ccccc21 | -1.3% |
| COc1ccc(CN(C)Cc2c(O)ccc3ccccc23)cc1 | -9% |
| COc1ccccc1Nc1nn2c(=O)c3ccc(C(=O)NCc4cccnc4)cc3nc2s1 | 97.1% (active) |
| O=S1(=O)N(Cc2ccccc2F)CCCN1Cc1c(F)cccc1Cl | 44.5% |
| O=C(O)c1ccc(-n2cccc2/C=C2/SC(=O)N(CC(=O)N3CCCC3)C2=O)cc1 | 96.8% (active) |
| COc1cc(OC)nc(Oc2ccc(N)c(C)c2)n1 | 17.4% |
| Cc1ccccc1N1C(=O)C2ON(c3ccccc3)C(c3ccncc3)C2C1=O (centres undefined) | -3.4% |
| CCOc1ccc(C(=O)NC2CCN(CC(=O)NCc3ccccc3)CC2)cc1 | -7.3% |
| COc1ccc(/C=N\NC(=O)c2cc(O)c(O)c(O)c2)cc1CN1CCN(c2ccc(F)cc2)CC1 | -34.7% |
| O=C(Nc1c(C(=O)N2CCC(N3CCCCC3)CC2)oc2ccccc12)c1ccc(F)cc1 | -2.2% |

| SMILES | inhibition |
| --- | --- |
| CCN1CCN(CCCNC(=O)CS(=O)(=O)Cc2nc(-c3ccccc3C)oc2C)CC1 | -9.5% |
| CCN(CC)c1ccc(NC(=O)c2c(C)noc2C)cc1 | -3.1% |
| CCOc1ccccc1NC(=O)Nc1cc(C(=O)O)ccc1C | -10.9% |
| Oc1ccc(NCc2ccc(OCc3ccccc3)cc2)cc1 | -5.6% |
| CC1CCN(CCCNC(=O)C2CCN(S(=O)(=O)N3CCC4(CC3)OCCO4)CC2)CC1 | 1.6% |
| CCC1CCCCN1C(=O)c1ccc(OC2CCN(C(=O)CCOC)CC2)cc1 (centres undefined) | -6.7% |
| O=C(O)CCSC1CC(=O)N(c2ccccc2)C1=O (centres undefined) | 16.8% |
| Cc1ccccc1C(=O)NC[C@@H]1CCCN2CCCC[C@H]12 | -3.5% |
| O=C(COc1ccccc1)NCCc1cnc[nH]1 | -4.2% |
| CC(C)Oc1ccc(C(=O)Nc2ccc(S(=O)(=O)N3CCN(C)CC3)cc2)cc1 | -10.6% |
| Cc1ccc2c(c1)c(CC(=O)Nc1ccc(C)c(F)c1)c(C(=O)O)n2C | -6.8% |
| CC1CCN(S(=O)(=O)c2ccc3c(c2)N(CC(=O)NCCCN2C(C)CCCC2C)C(=O)CO3)CC1 (centres undefined) | -11.5% |
| Cc1ccc(C(=O)Nc2ccccc2N2CCCC2)cc1 | 21% |
| CC1CCC(NCCNC(=O)c2ccco2)CC1 (centres undefined) | -9.5% |
| CCC(=O)N1CCN=C1SCc1cccc(F)c1 | 0.5% |
| COc1c(C(=O)Nc2ccc3[nH]c(=O)[nH]c3c2)cc2ccccc2c1Br | 13.6% |
| CC(=O)Nc1c(-c2ccccc2)c2cc(Br)ccc2[nH]c1=O | -0.4% |
| Cc1ccc(NC(=O)C2CCN(C(=O)c3ccco3)CC2)cc1 | -5.8% |
| O=C(NCc1ccc(F)cc1)C1CCN(S(=O)(=O)c2cccc3nonc23)CC1 | 4.8% |
| O=C(CN1CCCCCC1)N/N=C/c1ccc2ccccc2c1 | -6.1% |
| COc1cc(NC(=O)c2noc(C)c2[N+](=O)[O-])c(OC)cc1Cl | -2.3% |
| COc1ccccc1-c1csc(-n2ncc(C#N)c2N)n1 | 73.9% (active) |
| CN(CCCNC(=O)CCc1cn(C)c2ccccc12)C1CCCCC1 | -3.3% |
| O=C(Nc1cccc2cccnc12)c1cccc(Cl)c1 | 2.2% |

| SMILES | inhibition |
| --- | --- |
| CCCNC(=O)CN1C(=O)COc2ccc(S(=O)(=O)N3CC(C)CC(C)C3)cc21 (centres undefined) | 5% |
| Cc1ccccc1-n1c(SCC(=O)Nc2ccccc2Cl)nc2n[nH]c(C)c2c1=N | -7.4% |
| CCOc1ccc(C(=O)Nc2cc3c(cc2N2CCCC2)n(CC)c(=O)n3CC)cc1OCC | -0.2% |
| CN1CCN(c2nc(-c3ccccc3Cl)nc3ccccc23)CC1 | 5.7% |
| O=C(N[C@@H](Cc1ccccc1)C(=O)N1CCC2(CC1)NCCc1[nH]cnc12)c1cccc(F)c1 | 19.9% |
| CC1=CC(=O)c2c(O)ccc(O)c2C1=O | 65.2% (active) |
| CC1CCCN(CCCNC(=O)C2CC(=O)N(CCc3ccccc3)C2)C1 (centres undefined) | -5.4% |
| CCCCN(CCCNC(=O)c1ccc(CS(=O)(=O)c2c(Cl)cccc2Cl)o1)Cc1ccccc1 | -4.4% |
| Cc1c(C)c2ccc(O[C@@H]3O[C@H](CO)[C@H](O)[C@H](O)[C@H]3O)c(C)c2oc1=O | -3.5% |
| CCCn1c2ccccc2c2cnn(CC(=O)NCCCN3CCCC(C)C3)c(=O)c21 (centres undefined) | -8.7% |
| O=C(NCCc1ccc(Cl)cc1)c1ccc2nccnc2c1 | 6.7% |
| CCOC(=O)C1(Cc2ccccc2)CCCN(C(=O)c2ccc(-n3ccnc3)cc2)C1 (centres undefined) | -9.5% |
| O=C(CCCN1C(=O)C(c2ccccc2)Oc2cccnc21)Nc1ccccc1Cl (centres undefined) | 4.6% |
| Cc1occc1C(=O)N1CCCC(CCC(=O)NCc2ccc(F)c(F)c2)C1 (centres undefined) | -8.6% |
| Oc1cccc2ccc(/C=C/c3ccccc3Cl)nc12 | -3.4% |
| CCOCCn1c2ccccc2c2nc3ccccc3nc21 | -4.2% |
| CC(=O)N1CC(=O)Nc2ccc(F)cc2C1c1ccccc1 (centres undefined) | 32.3% |
| Cc1ccc(S(=O)(=O)NCC(=O)N2CCc3ccccc3C2)cc1 | 7.4% |
| Cc1ccc(S(=O)(=O)N(C)CC(=O)OCC(=O)NC(=O)NC(C)C)cc1 | -21.6% |
| CN(C)CCCNC(=S)N(CCCN(C)C)Cc1cc2cc3c(cc2[nH]c1=O)OCO3 | -11.5% |
| CCC(C)N(C(=O)c1csnn1)C(C(=O)NC1CCCC1)c1ccccc1F (centres undefined) | 10% |
| O=C(CCN1C(=O)/C(=C\C=C\c2ccccc2)SC1=S)Nc1ccc(C(=O)O)cc1 | 98.7% (active) |
| COc1ccccc1CCNC(=O)CNC(=O)c1ccc2ccccc2c1 | -4.1% |
| N#C/C(=C\c1ccc(-c2ccc(C(=O)O)cc2)o1)C(=O)Nc1ccc(F)cc1 | 82.2% (active) |

| SMILES | inhibition |
| --- | --- |
| Cc1ccc(-n2ncc3c2CCCC3NC(=O)CCc2cnccn2)cc1C (centres undefined) | -2.7% |
| O=C(c1cc(F)c(F)c(F)c1F)N1CCN(Cc2ccc3c(c2)OCO3)CC1 | -6.3% |
| Cc1ccc(NC2CCCN(C(=O)c3ccccn3)C2)cc1C (centres undefined) | -5.3% |
| Brc1ccc(C2=Nc3ccccc3C(c3ccncc3)=NN2)cc1 | 82.1% (active) |
| C/C(=N\NC(=O)c1c(C)nc2ccccn12)c1ccccc1F | -12.4% |
| CCc1ccccc1NC(=O)C1CCCN1S(=O)(=O)c1ccc(-c2ccc(=O)[nH]n2)s1 (centres undefined) | -1.8% |
| Cc1nc([N+](=O)[O-])cn1Cc1cccc2ccccc12 | -13.3% |
| COc1cccc(CC(NC(C)=O)C(=O)NC2CCN(C(=O)c3ccc(Cl)cc3)CC2)c1 (centres undefined) | 0.6% |
| CCc1nnc(NC(=O)COc2ccc3c(c2)OCO3)s1 | 5.7% |
| O=C(Nc1ccc(-n2nncc2-c2ccco2)cc1)c1cc2ccccc2oc1=O | 96.1% (active) |
| CN(C)c1nc(-c2ccccc2)c2cc(Cl)ccc2n1 | 9% |
| COc1ccc(C2CC(=O)C(C=NCCO)=C(O)C2)cc1 (centres undefined) | -0.8% |
| S=C(c1ccc(OCc2ccccc2)cc1)N1CCCC1 | 7.3% |
| Cc1cccc(NC(=O)CN2C(=O)S/C(=C\c3cccn3-c3cccc(C(=O)O)c3)C2=O)c1 | 75.6% (active) |
| COc1ccccc1N1CCN(S(=O)(=O)c2ccc3c(c2)CC(C)N3C(C)=O)CC1 (centres undefined) | 2.4% |
| O=C(CCCCCN1C(=O)[C@@H]2Cc3ccccc3CN2C1=O)Nc1ccccc1F | 11% |
| COc1cccc(-c2ocnc2C(=O)Nc2ccc(N3CCOCC3)cc2N2CCOCC2)c1 | -5.2% |
| CC1CCN(CCc2nc3cc(NC(=O)C(C)C)ccc3n2C)CC1 | 9.3% |
| O=C(COC(=O)CNC(=O)c1ccc(Cl)cc1Cl)Nc1ccc(N2CCOCC2)cc1 | 1.8% |
| COc1cc(C(=O)NCCC(=O)NCc2c(F)cc(F)cc2F)cc(OC)c1OC | 21.2% |
| O=C1NN(c2ccccc2)C(=O)/C1=C\c1ccccc1 | 5.2% |
| O=C(Cn1c(=O)c2cccn2c2ccccc21)NCCCN1CCCCC1 | 2% |
